In PubChem BioAssay:
Active and inactive are the calls of the source.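 Rule for the calls, unless noted: active = normalized viability below 100% at a tested concentration; inactive = the rest.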

Key:
[1] = sensitizers of A549 cells to miR-34 induction, primary screen, imaging, A549 dox-inducible miR-34, nuclei and caspase counts (AID 1347080;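 active = compounds whose cell count with miR-34 switched on is under 0.7 times the count with it off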); details: A549 miR-34 inducible, Hoechst nuclei count, 48 h
[2] = survival rescue of mitochondrial mutant cells in low glucose, primary screen, MELAS cybrids, Rieske KO mouse fibroblasts, CellTiter-Glo (AID 1508586;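 active = mean z-score across replicates of 1.96 or higher in either the MELAS or the Rieske mutant cell line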;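 note: z relative to plate mean and SD of compound and empty wells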)
[3] = ovarian cancer cell viability with rucaparib, profiling panel, oncology-focused library, rucaparib conditional (AID 1508598); details: patient-derived ovarian cancer cells, CellTiter-Glo viability, 144 h, stronger effect = lower value
[4] = stronger effect = lower value, cell number ratio, induced over uninduced
[5] = measured here: relative caspase fold change +Dox/-Dox
[6] = measured here: total cells with miR-34 induction, stronger effect = lower value
[7] = measured here: total cells without miR-34 induction
[8] = MELAS cybrid survival, CellTiter-Glo 48 h, stronger effect = higher value
[9] = Rieske KO mouse fibroblast survival, CellTiter-Glo 72 h
[10] = at 0.000305 µM, OCI-C5x cells, with rucaparib 10 µM, 100% = cells with rucaparib alone
[11] = at 0.000305 µM, OCI-C5x cells, without rucaparib
[12] = at 0.000305 µM, OCI-P5x cells, with rucaparib 20 µM, 100% = cells with rucaparib alone
[13] = at 0.000305 µM, OCI-P5x cells, without rucaparib
[14] = at 0.00122 µM, OCI-C5x cells, with rucaparib 10 µM, 100% = cells with rucaparib alone
[15] = at 0.00122 µM, OCI-C5x cells, without rucaparib
[16] = at 0.00122 µM, OCI-P5x cells, with rucaparib 20 µM, 100% = cells with rucaparib alone
[17] = at 0.00122 µM, OCI-P5x cells, without rucaparib
[18] = at 0.00488 µM, OCI-C5x cells, with rucaparib 10 µM, 100% = cells with rucaparib alone
[19] = at 0.00488 µM, OCI-C5x cells, without rucaparib
[20] = at 0.00488 µM, OCI-P5x cells, with rucaparib 20 µM, 100% = cells with rucaparib alone
[21] = at 0.00488 µM, OCI-P5x cells, without rucaparib
[22] = at 0.0195 µM, OCI-C5x cells, with rucaparib 10 µM, 100% = cells with rucaparib alone
[23] = at 0.0195 µM, OCI-C5x cells, without rucaparib
[24] = at 0.0195 µM, OCI-P5x cells, with rucaparib 20 µM, 100% = cells with rucaparib alone
[25] = at 0.0195 µM, OCI-P5x cells, without rucaparib
[26] = at 0.0781 µM, OCI-C5x cells, with rucaparib 10 µM, 100% = cells with rucaparib alone
[27] = at 0.0781 µM, OCI-C5x cells, without rucaparib
[28] = at 0.0781 µM, OCI-P5x cells, with rucaparib 20 µM, 100% = cells with rucaparib alone
[29] = at 0.0781 µM, OCI-P5x cells, without rucaparib
[30] = at 0.313 µM, OCI-C5x cells, with rucaparib 10 µM, 100% = cells with rucaparib alone
[31] = at 0.313 µM, OCI-C5x cells, without rucaparib
[32] = at 0.313 µM, OCI-P5x cells, with rucaparib 20 µM, 100% = cells with rucaparib alone
[33] = at 0.313 µM, OCI-P5x cells, without rucaparib
[34] = at 1.25 µM, OCI-C5x cells, with rucaparib 10 µM, 100% = cells with rucaparib alone
[35] = at 1.25 µM, OCI-C5x cells, without rucaparib
[36] = at 1.25 µM, OCI-P5x cells, with rucaparib 20 µM, 100% = cells with rucaparib alone
[37] = at 1.25 µM, OCI-P5x cells, without rucaparib
[38] = at 5 µM, OCI-C5x cells, with rucaparib 10 µM, 100% = cells with rucaparib alone
[39] = at 5 µM, OCI-C5x cells, without rucaparib
[40] = at 5 µM, OCI-P5x cells, with rucaparib 20 µM, 100% = cells with rucaparib alone
[41] = at 5 µM, OCI-P5x cells, without rucaparib

Cc1[nH]c(C=C2C(=O)Nc3ccc(S(=O)(=O)N(C)c4cccc(Cl)c4)cc32)c(C)c1C(=O)N1CCN(C)CC1
-1.1: z-score [2, 9]
0.91: fold change [1, 5]
active: viability [3, 16] 92.9% | viability [3, 17] 98.8% | viability [3, 20] 89.6% | viability [3, 21] 96.9% | viability [3, 24] 96.9% | viability [3, 25] 94.2% | viability [3, 41] 58.4%
3050: cell count [1, 6]
inactive: fold change [1, 4] 0.944 | z-score [2, 8] -0.734 | viability [3, 10] 109% | viability [3, 11] 113% | viability [3, 12] 106% | viability [3, 13] 104% | viability [3, 14] 117% | viability [3, 15] 112% | viability [3, 18] 118% | viability [3, 19] 113% | viability [3, 22] 116% | viability [3, 23] 126% | viability [3, 26] 120% | viability [3, 27] 125% | viability [3, 28] 104% | viability [3, 29] 102% | viability [3, 30] 122% | viability [3, 31] 131% | viability [3, 32] 113% | viability [3, 33] 107% | viability [3, 34] 138% | viability [3, 35] 151% | viability [3, 36] 114% | viability [3, 37] 107% | viability [3, 38] 133% | viability [3, 39] 126% | viability [3, 40] 102%
3230: cell count [1, 7]

Cc1cc([N+](=O)[O-])ccc1NS(=O)(=O)c1cc(Cl)ccc1Cl
-3.52: z-score [2, 9]
3730: cell count [1, 7]
3670: cell count [1, 6]
0.518: fold change [1, 5]
inactive: fold change [1, 4] 0.984 | z-score [2, 8] -0.622 | viability [3, 10] 116% | viability [3, 11] 110% | viability [3, 14] 122% | viability [3, 15] 118% | viability [3, 18] 120% | viability [3, 19] 111% | viability [3, 22] 118% | viability [3, 23] 110% | viability [3, 26] 122% | viability [3, 27] 121% | viability [3, 29] 101% | viability [3, 30] 109% | viability [3, 31] 115% | viability [3, 32] 101% | viability [3, 34] 102% | viability [3, 35] 123%
active: viability [3, 12] 74.5% | viability [3, 13] 83.8% | viability [3, 16] 65.9% | viability [3, 17] 73.5% | viability [3, 20] 62.7% | viability [3, 21] 74.6% | viability [3, 24] 65.1% | viability [3, 25] 76.4% | viability [3, 28] 99.2% | viability [3, 33] 99.3% | viability [3, 36] 96.3% | viability [3, 37] 89.4% | viability [3, 38] 99.8% | viability [3, 39] 87% | viability [3, 40] 91.1% | viability [3, 41] 70.2%

O=C(O[C@H]1CN2CCC1CC2)N1CCc2ccccc2C1c1ccccc1 (stereo not given in full)
6880: cell count [1, 6]
inactive: fold change [1, 4] 0.932 | z-score [2, 8] -0.171
7380: cell count [1, 7]
0.636: fold change [1, 5]
0.000903: z-score [2, 9]

C[C@]12CC[C@H]3c4ccc(O)cc4CC[C@H]3[C@@H]1CCC2=O
active: viability [3, 20] 99.5% | viability [3, 24] 96.5% | viability [3, 25] 96.2% | viability [3, 27] 99.8% | viability [3, 28] 96.1% | viability [3, 29] 66% | viability [3, 30] 81.6% | viability [3, 31] 57.7% | viability [3, 32] 80.9% | viability [3, 33] 42.9% | viability [3, 34] 78% | viability [3, 35] 63.5% | viability [3, 36] 65% | viability [3, 37] 29.9% | viability [3, 38] 36.6% | viability [3, 39] 23.7% | viability [3, 40] 43.7% | viability [3, 41] 13.5%
8340: cell count [1, 7]
1.15: fold change [1, 5]
inactive: fold change [1, 4] 0.911 | z-score [2, 8] -0.223 | viability [3, 10] 108% | viability [3, 11] 116% | viability [3, 12] 102% | viability [3, 13] 111% | viability [3, 14] 112% | viability [3, 15] 117% | viability [3, 16] 101% | viability [3, 17] 106% | viability [3, 18] 115% | viability [3, 19] 120% | viability [3, 21] 100% | viability [3, 22] 114% | viability [3, 23] 108% | viability [3, 26] 115%
0.742: z-score [2, 9]
7600: cell count [1, 6]

C[C@]12C=CC(=O)C=C1CC[C@@H]1[C@H]2C(=O)C[C@@]2(C)[C@H]1CC[C@@]2(O)C(=O)CO
-0.016: z-score [2, 9]
0.898: fold change [1, 5]
7790: cell count [1, 6]
8660: cell count [1, 7]
inactive: fold change [1, 4] 0.899 | z-score [2, 8] -0.304 | viability [3, 10] 112% | viability [3, 11] 111% | viability [3, 14] 111% | viability [3, 15] 107% | viability [3, 18] 107% | viability [3, 19] 102% | viability [3, 22] 110% | viability [3, 23] 102% | viability [3, 26] 109% | viability [3, 27] 101% | viability [3, 30] 120%
active: viability [3, 12] 93.3% | viability [3, 13] 93.5% | viability [3, 16] 95.9% | viability [3, 17] 93.2% | viability [3, 20] 91% | viability [3, 21] 90.1% | viability [3, 24] 88.4% | viability [3, 25] 84.5% | viability [3, 28] 85% | viability [3, 29] 88.3% | viability [3, 31] 94.4% | viability [3, 32] 85.2% | viability [3, 33] 78.8%
